The whole screen tested about 5,500 compounds, of which about 2,000 (36%) were called active. Not shown: some 18% with an inconclusive outcome. No stated cut-off is given here; in the data, active means normalized growth mostly below about 0.91 (no sharp cut-off); inconclusive means no clear call, values can overlap the other calls; inactive means mostly above about 0.92. The list shows a part of the results.
Experiment: chemical genetic growth profiling, strain panel (AID 1159580);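 further: tested at 20 µM; growth read once vehicle control cultures reached saturation at 30 °C; 1 = growth at the plate median or of vehicle wells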
Conditions: growth OD

Measured: normalized growth

CCOc1cccc(C(=O)c2ccc(O)c(O)c2O)c1
active: S. cerevisiae deletion strains, locus YKR001C, strain vps1, stronger effect = lower value 0.811 | S. cerevisiae deletion strains, locus YLR027C, strain aat2, stronger effect = lower value 0.905 | S. cerevisiae deletion strains, locus YLR039C, strain RIC1, stronger effect = lower value 0.521 | S. cerevisiae deletion strains, locus YLR058C, strain SHM2, stronger effect = lower value 0.524 | S. cerevisiae deletion strains, locus YLR221C, strain rsa3, stronger effect = lower value 0.87 | S. cerevisiae deletion strains, locus YLR258W, strain gsy2, stronger effect = lower value 0.899 | S. cerevisiae deletion strains, locus YLR262C, strain YPT6 (second series), stronger effect = lower value 0.627 | S. cerevisiae deletion strains, locus YLR268W, strain sec22, stronger effect = lower value 0.72 | S. cerevisiae deletion strains, locus YLR320W, strain mms22, stronger effect = lower value 0.806 | S. cerevisiae deletion strains, locus YLR330W, strain CHS5, stronger effect = lower value 0.804 | S. cerevisiae deletion strains, locus YLR342W, strain FKS1 (second series), stronger effect = lower value 0.633 | S. cerevisiae deletion strains, locus YLR342W, strain FKS1, stronger effect = lower value 0.903 | S. cerevisiae deletion strains, locus YLR357W, strain rsc2, stronger effect = lower value 0.706 | S. cerevisiae deletion strains, locus YLR371W, strain rom2, stronger effect = lower value 0.737 | S. cerevisiae deletion strains, locus YLR418C, strain cdc73, stronger effect = lower value 0.563 | S. cerevisiae deletion strains, locus YML016C, strain PPZ1, stronger effect = lower value 0.71 | S. cerevisiae deletion strains, locus YML120C, strain ndi1, stronger effect = lower value 0.765 | S. cerevisiae deletion strains, locus YMR058W, strain fet3, stronger effect = lower value 0.283 | S. cerevisiae deletion strains, locus YMR205C, strain PFK2, stronger effect = lower value 0.74 | S. cerevisiae deletion strains, locus YMR223W, strain ubp8, stronger effect = lower value 0.844 | S. cerevisiae deletion strains, locus YMR231W, strain pep5, stronger effect = lower value 0.826 | S. cerevisiae deletion strains, locus YMR263W, strain SAP30, stronger effect = lower value 0.854 | S. cerevisiae deletion strains, locus YNL067W, strain RPL9B, stronger effect = lower value 0.841 | S. cerevisiae deletion strains, locus YNL071W, strain lat1, stronger effect = lower value 0.889 | S. cerevisiae deletion strains, locus YNL153C, strain GIM3, stronger effect = lower value 0.747 | S. cerevisiae deletion strains, locus YNL209W, strain ssb2, stronger effect = lower value 0.752 | S. cerevisiae deletion strains, locus YNL233W, strain BNI4, stronger effect = lower value 0.781 | S. cerevisiae deletion strains, locus YNL271C, strain bni1, stronger effect = lower value 0.886 | S. cerevisiae deletion strains, locus YNR052C, strain pop2, stronger effect = lower value 0.739 | S. cerevisiae deletion strains, locus YOL006C, strain TOP1, stronger effect = lower value 0.398 | S. cerevisiae deletion strains, locus YOL147C, strain pex11, stronger effect = lower value 0.823 | S. cerevisiae deletion strains, locus YOR001W, strain rrp6, stronger effect = lower value 0.87 | S. cerevisiae deletion strains, locus YOR061W, strain CKA2, stronger effect = lower value 0.788 | S. cerevisiae deletion strains, locus YOR069W, strain VPS5, stronger effect = lower value 0.808 | S. cerevisiae deletion strains, locus YOR070C, strain gyp1, stronger effect = lower value 0.925 | S. cerevisiae deletion strains, locus YOR106W, strain vam3, stronger effect = lower value 0.639 | S. cerevisiae deletion strains, locus YOR144C, strain elg1, stronger effect = lower value 0.816 | S. cerevisiae deletion strains, locus YOR184W, strain ser1, stronger effect = lower value 0.812 | S. cerevisiae deletion strains, locus YOR265W, strain rbl2, stronger effect = lower value 0.923 | S. cerevisiae deletion strains, locus YOR270C, strain vph1, stronger effect = lower value 0.637 | S. cerevisiae deletion strains, locus YOR290C, strain snf2, stronger effect = lower value 0.64 | S. cerevisiae deletion strains, locus YPL051W, strain arl3, stronger effect = lower value 0.767 | S. cerevisiae deletion strains, locus YPL106C, strain sse1, stronger effect = lower value 0.823 | S. cerevisiae deletion strains, locus YPL241C, strain CIN2, stronger effect = lower value 0.926 | S. cerevisiae deletion strains, locus YPR167C, strain met16, stronger effect = lower value 0.84 | S. cerevisiae deletion strains, strain wtn01, stronger effect = lower value 0.799 | S. cerevisiae strains, strain wild type, stronger effect = lower value 0.635
inactive: S. cerevisiae deletion strains, locus YKL009W, strain mrt4, stronger effect = lower value 0.914 | S. cerevisiae deletion strains, locus YKL068W, stronger effect = lower value 0.972 | S. cerevisiae deletion strains, locus YKL085W, strain MDH1 (second series), stronger effect = lower value 0.955 | S. cerevisiae deletion strains, locus YKL085W, strain MDH1, stronger effect = lower value 0.955 | S. cerevisiae deletion strains, locus YKL160W, strain elf1, stronger effect = lower value 0.93 | S. cerevisiae deletion strains, locus YKR026C, strain gcn3, stronger effect = lower value 0.956 | S. cerevisiae deletion strains, locus YKR091W, strain srl3, stronger effect = lower value 0.966 | S. cerevisiae deletion strains, locus YLL001W, strain dnm1, stronger effect = lower value 0.945 | S. cerevisiae deletion strains, locus YLL026W, stronger effect = lower value 0.936 | S. cerevisiae deletion strains, locus YLL041C, strain sdh2, stronger effect = lower value 0.939 | S. cerevisiae deletion strains, locus YLR102C, strain apc9, stronger effect = lower value 0.996 | S. cerevisiae deletion strains, locus YLR113W, strain HOG1, stronger effect = lower value 1.05 | S. cerevisiae deletion strains, locus YLR370C, strain arc18, stronger effect = lower value 0.939 | S. cerevisiae deletion strains, locus YLR384C, strain iki3, stronger effect = lower value 0.938 | S. cerevisiae deletion strains, locus YML032C, strain rad52, stronger effect = lower value 0.942 | S. cerevisiae deletion strains, locus YML124C, strain tub3, stronger effect = lower value 0.948 | S. cerevisiae deletion strains, locus YMR078C, strain ctf18, stronger effect = lower value 0.966 | S. cerevisiae deletion strains, locus YMR125W, strain sto1, stronger effect = lower value 0.976 | S. cerevisiae deletion strains, locus YMR129W, stronger effect = lower value 0.95 | S. cerevisiae deletion strains, locus YMR307W, strain GAS1, stronger effect = lower value 0.698 | S. cerevisiae deletion strains, locus YNL183C, strain NPR1, stronger effect = lower value 0.98 | S. cerevisiae deletion strains, locus YNL248C, strain rpa49, stronger effect = lower value 0.95 | S. cerevisiae deletion strains, locus YNL250W, strain rad50, stronger effect = lower value 0.937 | S. cerevisiae deletion strains, locus YNL298W, strain CLA4, stronger effect = lower value 0.931 | S. cerevisiae deletion strains, locus YNL307C, strain MCK1, stronger effect = lower value 0.907 | S. cerevisiae deletion strains, locus YNL322C, strain KRE1 (second series), stronger effect = lower value 0.965 | S. cerevisiae deletion strains, locus YNR049C, strain mso1, stronger effect = lower value 0.961 | S. cerevisiae deletion strains, locus YOL012C, strain htz1 0.288 | S. cerevisiae deletion strains, locus YOR080W, strain dia2, stronger effect = lower value 0.961 | S. cerevisiae deletion strains, locus YOR083W, strain WHI5, stronger effect = lower value 0.894 | S. cerevisiae deletion strains, locus YOR136W, strain idh2, stronger effect = lower value 0.93 | S. cerevisiae deletion strains, locus YOR231W, strain MKK1, stronger effect = lower value 1 | S. cerevisiae deletion strains, locus YOR316C, strain cot1, stronger effect = lower value 0.962 | S. cerevisiae deletion strains, locus YPL078C, strain atp4, stronger effect = lower value 0.931 | S. cerevisiae deletion strains, locus YPL240C, strain hsp82, stronger effect = lower value 0.954 | S. cerevisiae deletion strains, locus YPL256C, strain CLN2, stronger effect = lower value 1.07 | S. cerevisiae deletion strains, locus YPR119W, strain clb2, stronger effect = lower value 0.982 | S. cerevisiae deletion strains, locus YPR141C, strain kar3, stronger effect = lower value 0.963 | S. cerevisiae deletion strains, locus YPR163C, strain tif3, stronger effect = lower value 0.936

— PubChem BioAssay AID1159580 (chemical genetic matrix, 2015)
